{
  "source": "PubChem BioAssay (NCATS)",
  "note": "Records with an inconclusive call do not appear. Values without a mark were called inactive. Calls follow the shape of the dose curve; as a rule, active = well fitted inhibition curve with a large enough effect; inconclusive = small, poorly fitted or top-dose-only effect; inactive = no such curve, though single readings can be large or run the other way. % is scaled to controls: 0 for no effect and ±100 for the full control effect.",
  "data": [
    {"assay": "Primary qHTS for small molecule stabilizers of the endoplasmic reticulum resident proteome: Secreted ER Calcium Modulated Protein (SERCaMP) assay (AID 1508630)", "conditions": "SH-SY5Y GLuc-SERCaMP (Gaussia luciferase released on ER calcium loss) secretion, thapsigargin, luminescence; series mostly up to 38.4 µM; activity change, negative = inhibition: at the top concentration", "from_the_text": "Assay Provider: Brandon K. Harvey Ph.D.\nNational Institute on Drug Abuse, National Institutes of Health, Baltimore, MD\nEndoplasmic reticulum (ER) dysregulation is associated with human pathologies including neurodegenerative, cardiovascular, muscular, and diabetic conditions. Maintenance of ER calcium is critical for functions of the ER and its depletion can lead to loss of ER resident proteins, in a process termed exodosis. Therapeutic compounds capable of attenuating the redistribution of ER proteins under pathological conditions may slow or stop disease progression. To identify such compounds, we performed a quantitative high-throughput screen (qHTS) using the SERCaMP assay, which monitors secretion of ER resident proteins triggered by calcium depletion.\nSERCaMP was initially developed as a reporter of ER calcium homeostasis using a Gaussia luciferase with a modified signal peptide and carboxy-terminus (GLuc-SERCaMP), modifications that confer secretion of the reporter in response to ER calcium depletion (Henderson et al., 2014). The assay was used to screen 9,501 compounds, including a collection of drugs approved by the FDA (US), EMA (EU), NHI (Japan), and HC (Canada) regulatory agencies (Huang et al., 2011). Since the SERCaMP reporter reflects the exodosis phenomenon (Trychta et al., 2018a), compounds identified in the screen have the potential to prevent exodosis by different mechanisms such as stabilizing ER calcium or augmenting ERS retrieval.\n1. Henderson, M.J., Wires, E.S., Trychta, K.A., Richie, C.T., and Harvey, B.K. (2014). SERCaMP: a carboxy-terminal protein modification that enables monitoring of ER calcium homeostasis. Mol Biol Cell 25, 2828-2839.\n2. Huang, R., Southall, N., Wang, Y., Yasgar, A., Shinn, P., Jadhav, A., Nguyen, D.T., and Austin, C.P. (2011). The NCGC pharmaceutical collection: a comprehensive resource of clinically approved drugs enabling repurposing and chemical genomics. Sci Transl Med 3, 80ps16.\n3. Trychta, K.A., Back, S., Henderson, M.J., and Harvey, B.K. (2018a). KDEL Receptors Are Differentially Regulated to Maintain the ER Proteome under Calcium Deficiency. Cell Rep 25, 1829-1840 e1826.\nSEQUENCE No. (1, 2, 3, etc.); […] (e.g., Cells, Incubation, Reagent, etc.); VALUE and DESCRIPTION.\n1; Reagent; 5 uL; 1000 SH-SY5Y cells per wells\n3; Compound; 23 nL; Control inhibitor / compound library\n5; Reagent; 100 nM; Thapsigargin\n7; Reagent; 1 uL; 0.5x coelenterazine\n8; Detection; Luminescence; ViewLux imaging system\nNOTES (numbers refer to sequence above)\n1; SH-SY5Y human neuroblastoma cells stably expressing GLuc-SERCaMP (SH-SY5Y-GLuc-ASARTDL) cells were seeded in 1,536 well white tissue culture treated plates (Corning, Cat# 7464) in DMEM-high glucose-sodium pyruvate (ThermoFisher Scientific, Cat #10569) supplemented with 10% bovine growth serum (Hyclone), 10 U/ml penicillin (Gibco), 10 ug/ml streptomycin (Gibco), and 20 mM HEPES.\n2; Assay plates were incubated for 5 hour at 37C in a humidified incubator containing 5% CO2.\n3; qHTS libraries (23 nl, final concentrations of 1.53 uM, 7.67 uM, 38.3 uM) or controls (neutral control: DMSO, positive control: dantrolene) were added using a Kalypsis pin-tool Robotic System equipped with 1536 pinheads.\n4; Cells were then incubated for 16 hours at 37C, 5% CO2.\n5; Thapsigargin was added at 100 nM to deplete ER calcium stores.\n6; Cells were incubated for 4 hour (37 °C, 5% CO2)\n7; Gaussia luciferase in the medium was measured by adding 1 ul of 0.5x coelenterazine (final concentration 0.07x) prepared in Gaussia Luciferase Glow Assay Buffer (Pierce), without addition of the Cell Lysis Buffer Reagent.\n8; Luminescence was measured using a ViewLux […] CCD imaging system (Perkin Elmer) equipped with clear filters. […] The same controls were also used for the calculation of the Z' factor, a measure of assay quality control, as previously described (Zhang et al., 1999). […]", "values": [
      {"compound": "COc1cccc2c1C(=O)c1c(O)c3c(c(O)c1C2=O)C[C@@](O)(C(=O)CO)C[C@@H]3O[C@H]1C[C@H](N)[C@@H](O)[C@H](C)O1", "activity change, negative = inhibition": "175%"},
      {"compound": "COc1cccc2c1C(=O)c1c(O)c3c(c(O)c1C2=O)C[C@@](O)(C(=O)CO)C[C@H]3O[C@H]1C[C@H](N)[C@H](O)[C@H](C)O1", "activity change, negative = inhibition": "137%"},
      {"compound": "CCOC(=O)C1=C(C)NC(=S)NC1c1cccc(O)c1", "note": "(stereo not given)", "activity change, negative = inhibition": "23.7%"},
      {"compound": "O=C(Nc1cc2cc[nH]c2cn1)c1ccccc1", "activity change, negative = inhibition": "16.9%"},
      {"compound": "CCCCCCCCCCCCCCCC(=O)OC[C@@H](NC(=O)C(Cl)Cl)[C@H](O)c1ccc([N+](=O)[O-])cc1", "activity change, negative = inhibition": "-7.55%"},
      {"compound": "N#CNC(=NCCCCCCOc1ccc(Cl)cc1)Nc1ccncc1", "activity change, negative = inhibition": "0%"},
      {"compound": "N[C@H]1CN(c2c(F)cc3c(=O)c(C(=O)O)cn(C4C[C@@H]4F)c3c2Cl)CC12CC2", "note": "(stereo not given in full)", "activity change, negative = inhibition": "-2.46%"},
      {"compound": "O=C1NC(O)CCN1[C@@H]1O[C@H](CO)[C@H](O)[C@H]1O", "note": "(stereo not given in full)", "activity change, negative = inhibition": "9.38%"},
      {"compound": "Nc1cccc2c1C(=O)N(C1CCC(=O)NC1=O)C2=O", "note": "(stereo not given)", "activity change, negative = inhibition": "-20.2%"},
      {"compound": "COc1ccc(C(C)=O)c(O)c1", "activity change, negative = inhibition": "134%"},
      {"compound": "C[C@]12CCC(=O)C=C1[C@@H]1CC1[C@H]1[C@H]3[C@@H]4C[C@H]4[C@@]4(CCC(=O)O4)[C@@]3(C)CC[C@H]12", "note": "(stereo not given in full)", "activity change, negative = inhibition": "-53.3%"},
      {"compound": "CN1C(C(=O)Nc2ccccn2)=C(O)c2sc(Cl)cc2S1(=O)=O", "activity change, negative = inhibition": "0%"},
      {"compound": "COc1ccc(C[C@@H](C)[C@@H](C)Cc2ccc(OC)c(OC)c2)cc1OC", "activity change, negative = inhibition": "86.6%"},
      {"compound": "CC(C)N1[N]C(=C2C=c3cc(O)ccc3=N2)c2c(N)ncnc21", "activity change, negative = inhibition": "20.2%"},
      {"compound": "C=CCNc1c(O)cc2c(O)c1C[C@@H](C)C[C@H](OC)[C@@H](O)[C@@H](C)C=C(C)[C@H](OC(N)=O)[C@@H](OC)C=CC=C(C)C(=O)N2", "activity change, negative = inhibition": "-27.9%"},
      {"compound": "O=C1CSC(=O)N1C(CCc1ccncc1)COc1ccc(-c2cccc([N+](=O)[O-])c2)cc1", "note": "(stereo not given)", "activity change, negative = inhibition": "88.8%"},
      {"compound": "CN(CC(=O)N(Cc1ccc(C2CCCCC2)cc1)c1ccc(C(=O)O)c(O)c1)S(=O)(=O)c1c(F)c(F)c(F)c(F)c1F", "activity change, negative = inhibition": "-10.6%"},
      {"compound": "COc1ccc(Nc2cc(-c3cnc(N)nc3)nc(N3CCOCC3)n2)cn1", "activity change, negative = inhibition": "97.5%"},
      {"compound": "COc1cccc2c1C(=O)c1c(O)c3c(c(O)c1C2=O)C[C@@](O)(C(=O)CO)C[C@@H]3O[C@H]1C[C@H](N)[C@H](OC2CCCCO2)[C@H](C)O1", "note": "(stereo not given in full)", "activity change, negative = inhibition": "21.4%"},
      {"compound": "N#CC(=C(O)c1ccc(Cl)cc1Cl)c1nc2cc(Cl)ccc2c(=O)[nH]1", "activity change, negative = inhibition": "-31.3%"},
      {"compound": "CC(=O)[C@]1(O)Cc2c(O)c3c(c(O)c2[C@@H](O[C@H]2C[C@H](N)[C@@H](O)[C@H](C)O2)C1)C(=O)c1ccccc1C3=O", "activity change, negative = inhibition": "195%"},
      {"compound": "Cc1ccc2nc(NCCN)c3ncc(C)n3c2c1", "activity change, negative = inhibition": "399%"},
      {"compound": "CC(=O)O[C@@]12CO[C@H]1C[C@H](O)[C@@]1(C)C(=O)[C@H](O)C3=C(C)[C@@H](OC(=O)C(O)[C@@H](NC(=O)OC(C)(C)C)c4ccccc4)C[C@@](O)([C@@H](OC(=O)c4ccccc4)[C@@H]21)C3(C)C", "note": "(stereo not given in full)", "activity change, negative = inhibition": "21.4%"},
      {"compound": "N#Cc1ccc(COC[C@H]2O[C@@H](n3c(NCc4ccc(Cl)c(Cl)c4)nc4c(N)ncnc43)[C@@H](O)[C@@H]2O)cc1", "activity change, negative = inhibition": "0%"},
      {"compound": "COc1cc2c(Nc3ccc(Cl)c(Cl)c3F)ncnc2cc1OCC1C[C@@H]2CN(C)C[C@H]2C1", "activity change, negative = inhibition": "316%"},
      {"compound": "CCN(CC)CCCCNc1ncc2c(n1)N(C)C(=O)N(c1c(Cl)c(OC)cc(OC)c1Cl)C2", "activity change, negative = inhibition": "310%"},
      {"compound": "COc1cc(CCc2cc(NC(=O)c3ccc(N4C[C@@H](C)N[C@@H](C)C4)cc3)n[nH]2)cc(OC)c1", "activity change, negative = inhibition": "143%"},
      {"compound": "COc1cc(O)c2c(c1)C1OC1C[C@H](O)[C@H](O)C(=O)C=CC[C@H](C)OC2=O", "note": "(stereo not given in full)", "activity change, negative = inhibition": "121%"},
      {"compound": "c1cncc(CN2CCC(n3ncc4c(N5CCOCC5)nc(-c5ccc6[nH]ccc6c5)nc43)CC2)c1", "activity change, negative = inhibition": "361%"},
      {"compound": "CNC(=O)c1ccc(Nc2cc(Nc3ccccc3S(=O)(=O)C(C)C)c3cc[nH]c3n2)nc1", "activity change, negative = inhibition": "-6.71%"},
      {"compound": "C[C@H](CCC(=O)O)[C@H]1CCC2C3C[C@H](O)[C@@H]4C[C@H](O)CC[C@]4(C)C3CC[C@@]21C", "note": "(stereo not given in full)", "activity change, negative = inhibition": "48.7%"},
      {"compound": "O=C(NNC(=O)c1ccc(CNS(=O)(=O)c2ccc(F)c(Cl)c2)cc1)c1ccccc1", "activity change, negative = inhibition": "20.4%"},
      {"compound": "CCOC(=O)C=C[C@H](C[C@@H]1CCNC1=O)NC(=O)[C@@H](CC(=O)[C@@H](NC(=O)c1cc(C)on1)C(C)C)Cc1ccc(F)cc1", "activity change, negative = inhibition": "-26%"},
      {"compound": "C[C@@H](NCc1cc2ccccc2[nH]1)c1cccc2ccccc12", "activity change, negative = inhibition": "237%"},
      {"compound": "CCN1CCN(C(=O)N[C@H](C(=O)N[C@@H]2C(=O)N3C(C(=O)O)=C(CSc4nnnn4C)CS[C@@H]23)c2ccc(O)cc2)C(=O)C1=O", "activity change, negative = inhibition": "67.9% [at 13 µM]"},
      {"compound": "CC(=O)N[C@H]1[C@@H]([C@H](O)[C@H](O)CO)OC(C(=O)O)=C[C@@H]1N=C(N)N", "activity change, negative = inhibition": "0%"},
      {"compound": "CCN(CC)CCNC(=O)c1c(C)[nH]c(C=C2C(=O)Nc3ccc(F)cc32)c1C", "activity change, negative = inhibition": "361% [at 76.3 µM]"},
      {"compound": "OCCNC1CCCc2c1[nH]c1ccc(-c3ccccc3)cc21", "note": "(stereo not given)", "activity change, negative = inhibition": "210%"},
      {"compound": "Cc1cc(C(=O)NOCCO)c(Nc2ccc(I)cc2F)n(C)c1=O", "activity change, negative = inhibition": "82.1%"},
      {"compound": "CN(C)c1ccc(C(=O)NCCCCCCC(=O)NO)cc1", "activity change, negative = inhibition": "157%"}
    ]}
  ]
}
